Measured values: PubChem BioAssay (EPA / NIEHS)
Where “and” joins values, the source holds several entries; their conditions need not be identical. Identical values can stand only once. Calls of active or inactive are those of the source. Rule for the calls: active = hit-call score of the fitted dose curve at least 0.9, where 1 is the maximum; inactive = score below 0.9.

These molecules were tested on Intercellular Adhesion Molecule 1 (ICAM1), ICAM1 (gene 3383) (assay: BSK_3C_ICAM1: BioMAP Diversity Plus: 3C Assay for Intercellular Adhesion Molecule 1 (ICAM1) Biomarker Activity (AID 2283003)). Settings: primary human endothelial cells (HUVEC); actives raise or lower the signal.
Description: BSK_3C is a cell-based, multiplexed-readout assay that uses umbilical vein endothelium, a human vascular primary cell, with measurements taken at 24 hours after chemical dosing in a 96-well plate.BSK_3C_ICAM1 is an assay component measured in the BSK_3C assay. It measures ICAM-1 antibody related to regulation of gene expression using ELISA technology.Data from the assay component BSK_3C_ICAM1 was analyzed into 1 assay endpoint. This assay endpoint, BSK_3C_ICAM1, was analyzed with bidirectional fitting relative to DMSO as the negative control and baseline of activity. Using a type of binding reporter, gain or loss-of-signal activity can be used to understand changes in the signaling as they relate to the gene ICAM1. Furthermore, this assay endpoint can be referred to as a primary readout, because this assay has produced multiple assay endpoints where this one serves a signaling function. To generalize the intended target to other relatable targets, this assay endpoint is annotated to the cell adhesion molecules intended target family, where the subfamily is Immunoglobulin CAM.
The levels of cell surface (or secreted, indicated by the prefix "s") biomarker endpoints were measured by ELISA. Overt cytotoxicity to cells in confluent adherent cultures (all systems other than the BT system) was assessed by measuring total protein levels using sulforhodamine B (SRB) staining in parallel cultures at the time of biomarker measurements, indicated as SRB endpoints. For proliferation assays for adherent cell types, individual cell types are cultured at sub-confluence and relative cell numbers quantified by SRB staining at time points optimized for each system (48 h: 3C and CASM3C systems; 72 h: BT and HDF3CGF systems; 96 h: SAg system). SRB was performed by staining cells with 0.1% SRB after fixation with 10% TCA and reading wells at 560 nm.Viability and proliferation of PBMC (T cells) was quantified by Alamar Blue reduction for the SAg and BT systems. For PBMC viability (referred to as PBMC Cytotoxicity within the assay endpoint names), cells were plated (75,000/well in a 96-well plate) and then chemical samples added for 1 h before addition of activators, SEB and TSST-1 (20 ng/mL final concentration each). Cells were incubated for 90 h. Then, Alamar Blue (20 uL/well) (Invitrogen, Cat DAL1100) was added for 6 h, and the plates were read with a fluorescence microplate reader at 546/580 nm (excitation/emission). For PBMC proliferation, cells were plated and activated as above but incubated for only 16 h prior to addition of Alamar Blue. Plates were read after 6 h.
With `CCC(C)c1ccccc1O` (stereo not given) the outcome was “inactive”.
With `O=C1NS(=O)(=O)c2ccccc21` the outcome was “inactive”.
In the case of `Clc1ccc(Nc2nnc(Cc3ccncc3)c3ccccc23)cc1`, the outcome is reported as “inactive”.
For `CC(C)(C)c1ccc(O)c(O)c1`, the outcome was “inactive”.
In the case of `CS(=O)(=O)c1ccc([C@@H](CC2CCCC2)C(=O)Nc2cnccn2)cc1Cl`, the outcome is reported as “inactive”.
`CN(CCO)S(=O)(=O)C(F)(F)C(F)(F)C(F)(F)C(F)(F)C(F)(F)C(F)(F)C(F)(F)C(F)(F)F` was tested, and the outcome was “inactive”.
In the case of `CN(Cc1cnc2nc(N)nc(N)c2n1)c1ccc(C(=O)N[C@@H](CCC(=O)O)C(=O)O)cc1`, the outcome is reported as “inactive”.
For `CCCCC(CC)C(=O)OCCOCCOCCOCCOC(=O)C(CC)CCCC` (stereo not given), the outcome was “inactive”.
For `C=CC(C)(CCC=C(C)C)OC(C)=O` (stereo not given), the outcome was “inactive”.
With `O=C(c1ccccc1)c1ccccc1` the outcome was “inactive”.
With `CCCCCCCCCCCCCCCCCC[N+](C)(C)Cc1ccccc1` the AC50 was 2.56 µM (active).
For `OCC(F)(F)C(F)(F)C(F)(F)C(F)(F)C(F)(F)C(F)(F)C(F)(F)C(F)(F)C(F)(F)C(F)(F)C(F)(F)F`, the outcome was “inactive”.
With `O=P(O)(O)CCC(F)(F)C(F)(F)C(F)(F)C(F)(F)C(F)(F)C(F)(F)C(F)(F)C(F)(F)F` the outcome was “inactive”.
In the case of `NC(=NCCCCCCN=C(N)/N=C(\N)Nc1ccc(Cl)cc1)/N=C(\N)Nc1ccc(Cl)cc1`, the AC50 is reported as 10.5 µM (active).
In the case of `C[C@]12CC[C@@H]3c4ccc(O)cc4CC[C@H]3[C@@H]1C[C@@H](O)[C@@H]2O`, the outcome is reported as “inactive”.
For `CCCCC=O`, the outcome was “inactive”.
For `O=C(O)C(F)(F)OC(F)(F)C(F)(F)OC(F)(F)C(F)(F)OC(F)(F)C(F)(F)C(F)(F)C(F)(F)F`, the AC50 was 45.4 µM (active) and 53.1 µM (active).
With `CC1=NN(c2ccccc2)C(=O)C1` the outcome was “inactive”.
`O=S(=O)(O)C(F)(F)C(F)(F)C(F)(F)C(F)(F)C(F)(F)C(F)(F)C(F)(F)C(F)(F)C(F)(F)C(F)(F)F` was tested, and the outcome was “inactive”.
`O=P(O)(O)CCC(F)(F)C(F)(F)C(F)(F)C(F)(F)C(F)(F)C(F)(F)F` was tested, and the outcome was “inactive”.
In the case of `O=C(CCCN1CCC(O)(c2ccc(Cl)cc2)CC1)c1ccc(F)cc1`, the outcome is reported as “inactive”.
For `CCCCCCCCCCCCOS(=O)(=O)O`, the outcome was “inactive”.
In the case of `CC[N+](CC)(CC)Cc1ccccc1`, the outcome is reported as “inactive”.
In the case of `O=C(NO)c1ccccc1`, the outcome is reported as “inactive”.
For `Cc1ccc(N=Nc2c(O)ccc3ccccc23)c(C)c1`, the outcome was “inactive”.
For `O=C1c2ccc(O)c(O)c2C(=O)c2c(O)ccc(O)c21`, the outcome was “inactive”.
With `C=COC(=O)C(C)(C)CCCCCC` the AC50 was 30.7 µM (active).
In the case of `CC(=O)Nc1ccc(O)cc1`, the outcome is reported as “inactive”.
With `Cc1ccc(C(=O)c2ccccc2)cc1` the outcome was “inactive”.
In the case of `OCC(CO)(CBr)CBr`, the outcome is reported as “inactive”.
`CCCCCCCCCCCC` was tested, and the outcome was “inactive”.
`Cc1cccc2c1ccc1ccccc12` was tested, and the outcome was “inactive”.
In the case of `O=C(CC(=O)C(F)(F)C(F)(F)C(F)(F)F)c1cccs1`, the AC50 is reported as 46.2 µM (active) and 50 µM (active).
`CN(C)CCOC(c1ccccc1)c1ccccc1` was tested, and the outcome was “inactive”.
With `O=C(NCc1ncc(C(F)(F)F)cc1Cl)c1c(Cl)cccc1Cl` the outcome was “inactive”.
For `Oc1c(Cl)cc(Cl)cc1Sc1cc(Cl)cc(Cl)c1O`, the AC50 was 33.5 µM (active) and 34.8 µM (active).
In the case of `C=CC(=O)OCCC(F)(F)C(F)(F)C(F)(F)C(F)(F)C(F)(F)C(F)(F)C(F)(F)C(F)(F)F`, the outcome is reported as “inactive”.
For `Cc1[nH]nc2c1N=C(c1ccccc1Cl)c1cc([N+](=O)[O-])ccc1N2`, the outcome was “inactive”.
In the case of `Oc1ccc(Cc2ccccc2O)cc1`, the outcome is reported as “inactive”.
For `CCOC(=O)CN[C@@H](C(=O)N1CC[C@H]1C(=O)NCc1ccc(/C(N)=N/O)cc1)C1CCCCC1`, the outcome was “inactive”.
